Assay outcomes from PubChem BioAssay.
Only some compounds are listed: those with a hit (about 2.8% of all), similar ones and a draw of the others.
IP6K1 inh: blocks human inositol hexakisphosphate kinase 1; AID 1645851; IP6K1 kinase, ADP-Glo luminescence, 2 h; stronger effect = lower value; hit rate 0.81% among 140,000; activity change, % (series mostly up to about 58 µM); Q92551; in the data active = activity change below about -25%; note: % is set by controls: 0 for no effect and ±100 for the full control effect
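ADP-Glo luminescence measures ADP made by human IP6K1 during a 2 h RT reaction with ATP/IP6 (mix at 1.3 mM/130 uM); top library doses 57.5 and 19.1 uM final.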
SNCA viab count: cell viability loss counter-screen. HEK-293-SNCA-luc viability, GF-AFC fluorescence, 24 h. Potency, µM (series often up to 57.1 µM), for inactives: at the top dose activity change, negative = cytotoxicity, usual class: cytotoxic. hit rate 0.12% among 150,000. AID 1671193;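 note: potency is the fitted concentration of half-maximal effect; 0% = DMSO-treated cells and -100% = medium-only wells without cells; nearly all actives have a fitted effect of over 30% in size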
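Cytotoxicity counterscreen: after 24 h compound treatment of genome-edited SNCA-luciferase HEK-293 cells, live-cell protease substrate GF-AFC read by fluorescence after 30 min; activity scaled between DMSO (0%) and medium-only (-100%), curves Hill-fitted.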
KDM5B inh: inhibitors of human KDM5B histone demethylase; KDM5B demethylase, FDH-coupled NADH fluorescence (FDH is formaldehyde dehydrogenase); Potency, µM (titrated, usually from 57.7 µM), actives largely listed as inhibitors; hit rate 2.6% among 220,000; AID 1347165; note: potency is the fitted concentration of half-maximal effect; 0% is about no effect; nearly all actives have a fitted effect of over 70% in size
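Inhibition is measured as reduced NADH fluorescence generation from FDH coupling to formaldehyde release. Truncated KDM5BΔAP at 200 nM final acts on H3K4me3 peptide (12.5 µM in substrate mix) in pH 7.5 HEPES buffer with Tween-20, 30 min, room temperature.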
SNCA expr inhib: inhibitors of alpha-synuclein (SNCA) gene expression. hit rate 0.17% among 140,000. Potency, µM (series often up to 57.2 µM), for inactives: at the top dose activity change, negative = inhibition, usual class: inhibitors. HEK-293 SNCA-luciferase knock-in, luminescence, 24 h;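 note: potency is the fitted concentration of half-maximal effect; plate controls were DMSO cells for no effect and cell-free wells for full effect; nearly all actives have a fitted effect of over 45% in size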
* = called active by the depositor; i = inactive; ? = inconclusive; nt = no result given; ! = not confirmed by another sample; [ ] = remark or other dose. Unless noted, calls come from the whole dose curve; as a rule, active = well fitted curve in the direction sought with a large enough effect; inconclusive = small, poorly fitted or top-dose-only effect, or another doubt; inactive = no such curve, though single readings can be large; an effect the other way counts as inactive or inconclusive.

SMILES	IP6K1 inh	SNCA viab count	KDM5B inh	SNCA expr inhib
COCCNc1nc2cc(-c3nc(-c4cccnn4)no3)ccc2n1C	14	4%	i	?
COc1ccc(CC(=O)N2CCc3nc4cc[nH]n4c(=O)c3C2)c(Cl)c1	14	0%	?	1%
COc1ccc(CN2CC[C@H](c3nnc(-c4ccncc4)o3)C2)cc1	1	6%[87.6 µM]	i	-14%[87.6 µM]
Cc1ccccc1-c1nc(S(=O)(=O)c2ccccc2)c(NCCN2CCOCC2)o1	nt	nt	i	nt
CN1CCCCCC1C(=O)N1CCN(c2ccc(C#N)cn2)CC1 (configuration not stated)	5	6%	28µM*	6%
CCc1noc(-c2cccn3c(CNC(=O)C4CCC4)nnc23)n1	-2	3%	25µM*	1%
CN1CCCC1CCNc1nccc(-c2cnn(-c3ccccc3F)c2)n1 (configuration not stated)	0	-4%	28µM*	35%
Cc1noc(-c2ccn3c(CNC(=O)CCC4CCCC4)nnc3c2)n1	1	-9%	22µM*	10%
O=c1[nH]nc(SCc2ccccc2Cl)n1-c1ccc2c(c1)OCCO2	nt	nt	i	nt
CN1CCN(C)c2cnc(-c3ccc(C(=O)N(C)C)cc3)cc2C1	-7	-6%[87.6 µM]	35µM*	108%[87.6 µM]
CC(C)(C)c1ccc(C(=O)NCc2nnc3c(-c4nc(C5CC5)no4)cccn23)cc1	0	-1%	?	1%
COc1ccc(CN2CCNc3cc(Nc4cccnc4)ncc3C2)cc1O	-21	-22%[87.6 µM]	i	17%[87.6 µM]
CCOc1ccc(NC(=O)N2CCc3c(c4ccccc4n3C)C2)cc1	-4	-2%	25µM*	-8%
COc1cccc(-c2cc3c(=O)n(CCNC(=O)c4cc(Cl)ccc4F)ccn3n2)c1	-13	1%	25µM*	29%
Cc1ccc(CC(=O)NCc2nnc3cc(-c4nc(C(C)C)no4)ccn23)cc1	13	-4%	25µM*	-4%
O=C(c1cc(Br)cn2ccnc12)N1CCC(N2CCCCCC2=O)CC1	-8	7%	25µM*	27%
COc1cc(C)c2c(c1C)C[C@H]([C@H](C)C(=O)O)CC2	7	25%[87.6 µM]	i	-13%[87.6 µM]
CC(C)NC(=O)c1noc(-c2ccc[nH]c2=O)n1	10	9%	i	-24%
CN1Cc2c(cc(N3CCOCC3)nc2-c2ccccc2OC(F)(F)F)C1=O	5	-27%[87.6 µM]	35µM*	9%[87.6 µM]
CCC1(CO)CCCN(Cc2ccc3c4c(cccc24)C(=O)OC3)C1 (configuration not stated)	7	2%	11µM*	-18%
COc1cccc([C@H]2CN(C(=O)c3c(C)nn4c(C)cc(C)nc34)C[C@@H]2N)c1	-11	0%	28µM*	2%
CCOc1ccc(NC(=O)Cn2c(N3CCOCC3)nc(CC)cc2=O)cc1	16	5%	i	4%
COc1ccc(-c2cccc(C(=O)NCC(C)C)c2)nn1	11	nt	nt	nt
Cc1cccc(-n2nc(-c3c(C)nc4scc(CC(=O)NC(C)C)n4c3=O)cc2C)c1C	10	0%	25µM*	-5%
CCNc1ncc2nc(-c3ccccc3)c(=O)n(-c3ccc(OC)cc3)c2n1	nt	15%	nt	43%
SMILES	IP6K1 inh	SNCA viab count	KDM5B inh	SNCA expr inhib
O=C(NCc1cccnc1)c1nc(-c2cc(Cl)cc(Cl)c2)c2ccccn12	-8	13%	i	2%
Cc1ccoc1-c1nc2ccncc2[nH]1	0	4%[87.6 µM]	32µM*!	48%[87.6 µM]
O=C(Nc1ccccc1)C1=C(N2CCN(c3ccc(F)cc3)CC2)c2ccccc2S1(=O)=O	nt	nt	i	nt
Cc1nc(CN2Cc3nc(Nc4ccc(C(F)(F)F)cc4)ccc3OCC2=O)cs1	-6	?	35µM*	-34%[87.6 µM]
Cc1cc(C(=O)N[C@H]2[C@H](O)[C@H](O)C[C@@H]2c2ccc(N3CCOCC3)nc2)n(C)n1	-2	0%[87.6 µM]	?	-1%[87.6 µM]
COc1cccc(NC(=O)C2CCN(C(=O)N3CC4CC(C3)[C@H]3CCCC(=O)N3C4)CC2)c1 (some centres not stated)	29	-2%	i	-9%
C[S+](=O)([O-])NCCn1ccc2cc(OC3CCN(C(=O)C4CCCC4)CC3)cnc21	6	-3%[87.6 µM]	35µM*	6%[87.6 µM]
Cc1ccc(NS(=O)(=O)c2ccc3[nH]c4c(c3c2)CCCCCC4)cc1Cl	6	8%	?	-22%
O=C(Nc1cccnc1)[C@@H]1C[C@@H](c2ccc(F)cc2)N(CCOc2ccccc2)C1	-2	?	i	-28%[87.6 µM]
CC1(COc2cccnc2)COc2ccc(C(=O)NC3CCC(O)CC3)cc2N1 (configuration not stated)	-2	3%[87.6 µM]	35µM*	-25%[87.6 µM]
O=C1CN(C(=O)CCC(=O)N2CCc3c(nc4cc(-c5ccccc5)[nH]n4c3=O)C2)c2ccccc2N1	5	-2%	28µM*	-6%
O=c1cc(N2CCOCC2)oc2c(Nc3ccccn3)nccc12	-4	6%[87.6 µM]	?	-2%[87.6 µM]
O=C(Nc1ccc(Cl)cc1)c1nc2c(o1)CCN(Cc1ccc3c(c1)CCO3)CC2	6	-16%[87.6 µM]	32µM*	-20%[87.6 µM]
O=C(NCC1COCCO1)c1ccc(CN2CCC(N3CCCC3)CC2)[nH]c1=O (configuration not stated)	-9	-1%	28µM*	13%
Cc1cc(NCCN2CCNC2=O)n2nc(C)cc2n1	4	4%	18µM*	12%
COc1ccc(S(=O)(=O)NNC(=O)c2ccc(-n3c(C)ccc3C)cc2)cc1	nt	nt	i	nt
COc1ccc(-c2cc(C(=O)N3CCCC3)ccn2)cc1F	25	-5%	28µM*	-4%
CCCCCCNC(=O)Cc1csc2nc(C)c(-c3cc(C)n(-c4ccccc4OC)n3)c(=O)n12	2	-17%	28µM*	3%
COc1ccc2[nH]c(=O)c(CCC(=O)O)cc2c1	-8	4%	28µM*	46%
Cn1ccc2c(C(=O)NCCC(N)=O)nc(-c3ccccc3)cc21	-10	-3%[87.6 µM]	32µM*	-12%[87.6 µM]
CC(=O)NCC(=O)NC1CC(C)(C)Cc2nc(N(C)Cc3ccccc3)ncc21 (configuration not stated)	30	5%	32µM*	-12%
Cn1cc(-c2cc3c(ccn3Cc3ccncc3)c(N3CCOCC3)n2)cn1	2	11%[87.6 µM]	i	-30%[87.6 µM]
CCO[C@H]1CN(C(=O)c2cn3cc(Cl)ccc3n2)C[C@@H]1O	-13	1%	?	-2%
O=C(C1CCCC1)N1CCCN(c2nc3ncccc3o2)CC1	-14	-1%[87.6 µM]	28µM*	-16%[87.6 µM]
